The source made the active and inactive calls.
Columns and labels:
[1] = binders of probe aFSTL3 on microarray, primary screen, stem cell growth factor project, biochemical, small-molecule microarray, fluorescence 635/667 (AID 1064); conditions: higher = more signal;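 note: measures binding of the biotinylated anti-FSTL3 antibody to printed compounds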
[2] = binders from COS7 lysate, DM2A8 probe, primary screen, torsin A project, cell lysate, small-molecule microarray, fluorescence 635/667 (AID 1065); conditions: higher = more signal, COS7 lysate expressing mutant human TOR1A
[3] = binders of probe aFGF2 on microarray, primary screen, stem cell growth factor project, biochemical, small-molecule microarray, fluorescence 635/667 (AID 1067); conditions: higher = more signal;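 note: measures binding of biotinylated aFGF2 protein to printed compounds on slides; z-score merges feature fluorescence and signal-to-noise across triplicate slides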
[4] = binders of probe aFGF10 on microarray, primary screen, stem cell growth factor project, biochemical, small-molecule microarray, fluorescence 635/667 (AID 1071); conditions: higher = more signal;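 note: score merges 667 nm spot intensity and signal to noise from triplicate slides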
[5] = biological target: Neurogenic locus notch homolog protein 2 (Homo sapiens) (UniProt Q04721); experiment: Notch2 binders on small-molecule microarrays, primary screen, biochemical, small-molecule microarray, 635 nm fluorescence, stem cell growth factors (AID 1073); conditions: Notch2 binding, higher = more signal
[6] = biological target: Pro-neuregulin-1, membrane-bound isoform (Homo sapiens) (UniProt Q02297); experiment: NRG1 binders on small-molecule microarrays, primary screen, psychiatric disease protein project, biochemical, small-molecule microarray, fluorescence 635/667 (AID 1075); conditions: NRG1 binding, 635 nm fluorescence, higher = more signal;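 note: score combines 667 nm spot fluorescence with signal to noise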
[7] = system: Neuregulin-1 EGF-like domain; experiment: binders of neuregulin-1 EGF-like domain, primary screen, biochemical, small-molecule microarray, 635 nm fluorescence (AID 1081); conditions: small-molecule microarray binding, higher = more signal;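 note: binding of the protein to compounds printed on small-molecule microarray slides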
[8] = FRG1 promoter luciferase signal modulators, primary screen, FRG1 inhibition for FSHD, cell-based, C2C12 myotubes, firefly/Renilla luciferase, luminescence (AID 1084); conditions: higher = more signal, called active from +8 up or from −8 down
[9] = binders of probe aFST on microarray, primary screen, stem cell growth factor project, biochemical, small-molecule microarray, fluorescence 635/667 (AID 1086); conditions: higher = more signal;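 note: score merges 667 nm fluorescence with signal-to-noise of each printed compound spot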
[10] = binders of probe aHhip on microarray, primary screen, stem cell growth factor project, biochemical, small-molecule microarray, fluorescence 635/667 (AID 1087); conditions: higher = more signal;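 note: score merges spot fluorescence at 667nm with spot signal to noise ratio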

Chain of Pro-neuregulin-1, membrane-bound isoform (Homo sapiens) (Q02297 whole entry, looked up, the tested form may be a part, canonical isoform): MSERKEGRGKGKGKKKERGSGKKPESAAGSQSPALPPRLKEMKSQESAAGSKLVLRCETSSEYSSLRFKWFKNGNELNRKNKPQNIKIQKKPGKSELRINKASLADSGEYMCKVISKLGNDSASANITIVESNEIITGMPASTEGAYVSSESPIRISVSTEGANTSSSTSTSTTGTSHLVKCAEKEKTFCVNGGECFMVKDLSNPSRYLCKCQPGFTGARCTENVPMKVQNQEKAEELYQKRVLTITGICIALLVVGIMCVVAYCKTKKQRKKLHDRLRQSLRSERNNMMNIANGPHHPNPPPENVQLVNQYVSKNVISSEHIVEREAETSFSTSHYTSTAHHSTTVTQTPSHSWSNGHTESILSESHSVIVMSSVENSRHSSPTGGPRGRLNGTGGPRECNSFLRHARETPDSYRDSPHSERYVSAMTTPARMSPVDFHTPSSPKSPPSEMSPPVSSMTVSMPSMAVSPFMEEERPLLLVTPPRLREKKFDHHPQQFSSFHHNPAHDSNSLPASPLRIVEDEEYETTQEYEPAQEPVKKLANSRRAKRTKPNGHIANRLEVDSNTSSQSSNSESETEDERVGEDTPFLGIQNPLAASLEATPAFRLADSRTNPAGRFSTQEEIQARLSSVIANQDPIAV
Chain of Neurogenic locus notch homolog protein 2 (Homo sapiens) (Q04721 whole entry, looked up, canonical isoform): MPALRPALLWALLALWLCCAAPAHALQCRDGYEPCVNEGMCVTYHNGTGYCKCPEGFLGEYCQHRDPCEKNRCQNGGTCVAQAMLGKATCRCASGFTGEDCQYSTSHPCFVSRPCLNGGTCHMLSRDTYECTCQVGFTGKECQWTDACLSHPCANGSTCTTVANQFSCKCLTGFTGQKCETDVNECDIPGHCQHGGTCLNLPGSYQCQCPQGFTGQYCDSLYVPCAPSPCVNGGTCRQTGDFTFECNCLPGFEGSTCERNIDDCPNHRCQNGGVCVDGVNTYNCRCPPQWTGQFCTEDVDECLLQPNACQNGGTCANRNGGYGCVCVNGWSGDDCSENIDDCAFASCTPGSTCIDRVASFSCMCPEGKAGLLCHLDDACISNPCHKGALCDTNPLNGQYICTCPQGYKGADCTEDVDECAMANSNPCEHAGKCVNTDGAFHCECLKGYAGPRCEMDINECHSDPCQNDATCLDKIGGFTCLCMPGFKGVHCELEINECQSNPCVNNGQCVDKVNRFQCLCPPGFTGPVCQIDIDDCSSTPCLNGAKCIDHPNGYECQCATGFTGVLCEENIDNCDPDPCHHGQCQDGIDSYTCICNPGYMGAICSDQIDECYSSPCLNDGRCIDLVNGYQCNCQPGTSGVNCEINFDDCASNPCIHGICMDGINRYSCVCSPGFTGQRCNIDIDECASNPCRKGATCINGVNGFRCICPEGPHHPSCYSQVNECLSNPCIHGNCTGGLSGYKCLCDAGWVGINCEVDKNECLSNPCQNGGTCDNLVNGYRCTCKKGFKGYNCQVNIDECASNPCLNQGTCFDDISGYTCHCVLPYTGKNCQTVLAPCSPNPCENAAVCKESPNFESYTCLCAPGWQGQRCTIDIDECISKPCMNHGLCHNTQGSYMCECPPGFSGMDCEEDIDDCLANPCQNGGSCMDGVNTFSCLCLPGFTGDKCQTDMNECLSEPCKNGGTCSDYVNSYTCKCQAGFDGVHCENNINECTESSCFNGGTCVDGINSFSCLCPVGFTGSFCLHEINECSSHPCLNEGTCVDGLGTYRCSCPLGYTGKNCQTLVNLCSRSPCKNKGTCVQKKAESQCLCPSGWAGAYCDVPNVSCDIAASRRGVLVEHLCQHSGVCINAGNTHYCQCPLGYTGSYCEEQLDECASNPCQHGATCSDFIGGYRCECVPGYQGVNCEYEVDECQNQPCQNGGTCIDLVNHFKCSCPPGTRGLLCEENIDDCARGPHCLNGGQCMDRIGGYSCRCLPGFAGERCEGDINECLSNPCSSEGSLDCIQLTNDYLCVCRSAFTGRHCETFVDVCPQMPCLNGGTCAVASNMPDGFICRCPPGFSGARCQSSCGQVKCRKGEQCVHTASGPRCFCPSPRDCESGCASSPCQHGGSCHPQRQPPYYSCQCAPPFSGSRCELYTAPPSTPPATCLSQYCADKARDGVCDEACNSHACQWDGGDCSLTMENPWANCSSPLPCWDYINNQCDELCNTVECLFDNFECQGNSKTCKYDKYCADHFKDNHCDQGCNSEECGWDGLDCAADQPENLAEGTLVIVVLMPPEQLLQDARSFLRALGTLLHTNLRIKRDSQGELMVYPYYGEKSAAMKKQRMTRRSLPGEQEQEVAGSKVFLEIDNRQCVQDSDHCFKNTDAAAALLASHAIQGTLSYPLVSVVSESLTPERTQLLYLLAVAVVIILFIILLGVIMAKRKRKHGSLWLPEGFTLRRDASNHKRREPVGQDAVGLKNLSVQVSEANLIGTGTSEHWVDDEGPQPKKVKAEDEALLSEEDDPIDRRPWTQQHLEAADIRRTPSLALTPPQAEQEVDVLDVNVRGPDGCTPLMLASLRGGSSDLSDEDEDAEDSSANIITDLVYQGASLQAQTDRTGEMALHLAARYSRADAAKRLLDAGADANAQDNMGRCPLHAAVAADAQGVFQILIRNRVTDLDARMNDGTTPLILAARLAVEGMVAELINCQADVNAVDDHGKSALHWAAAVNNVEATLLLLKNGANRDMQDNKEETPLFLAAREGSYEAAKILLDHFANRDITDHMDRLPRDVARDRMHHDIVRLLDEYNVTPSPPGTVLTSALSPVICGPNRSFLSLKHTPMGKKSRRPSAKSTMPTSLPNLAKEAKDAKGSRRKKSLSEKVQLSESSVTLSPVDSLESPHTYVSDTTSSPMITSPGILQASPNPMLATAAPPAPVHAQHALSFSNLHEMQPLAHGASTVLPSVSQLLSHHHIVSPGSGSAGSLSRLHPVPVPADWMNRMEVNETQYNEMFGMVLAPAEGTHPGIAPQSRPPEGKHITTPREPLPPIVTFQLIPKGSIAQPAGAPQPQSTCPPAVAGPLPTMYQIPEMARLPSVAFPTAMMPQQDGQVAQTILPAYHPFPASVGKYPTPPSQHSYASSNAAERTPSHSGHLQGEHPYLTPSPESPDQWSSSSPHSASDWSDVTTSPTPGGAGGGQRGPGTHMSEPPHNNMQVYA

| SMILES | composite z-score [1] | composite z-score [2] | composite z-score [3] | composite z-score [4] | composite z-score [5] | composite z-score [6] | composite z-score [7] | z-score [8] | composite z-score [9] | composite z-score [10] |
| --- | --- | --- | --- | --- | --- | --- | --- | --- | --- | --- |
| C=CC[C@]1(C(=O)N2CCCCC2)N=C(c2ccc(OCCCO)cc2)O[C@H]1c1ccccc1CN=[N+]=[N-] | -0.25 | 0.516 | 0.238 | 0.546 | 1.42 | 1.17 | 1.24 | -1.08 (inactive) | 0.907 | -0.0699 |
| C=C[C@@H](OC)[C@H](OC(=O)Nc1ccc(OC)cc1)c1ccc(O)c(F)c1 | -0.122 | 1.6 | -0.142 | -0.528 | -1.25 | 0.749 | 1.15 | 3.87 (inactive) | -0.39 | -0.0994 |
| CO[C@H]1O[C@H](CO)[C@@H](OC(=O)Nc2ccc3c(c2)OCO3)[C@H](OC(=O)Nc2ccc3c(c2)OCO3)[C@@H]1OC(=O)Nc1ccc2c(c1)OCO2 | -0.202 | 0.584 | 0.256 | 1.21 | 1.26 | 1.78 | 1.2 | 2.2 (inactive) | 0.338 | 0.0818 |
| COc1cc2c(cc1O)C(c1cccs1)N(Cc1cc3c(cc1Br)OCO3)CC2 (stereo not given) | -0.0508 | 0.58 | 0.0797 | 1.3 | 1.56 | 2.08 | 1.45 | 0.364 (inactive) | 1.23 | 0.0881 |
| CC(C)[Si](C#C[Si](C(C)C)(C(C)C)C(C)C)(O[C@H](c1ccccc1)c1cn(Cc2ccccc2)nn1)C(C)C | -0.353 | 0.213 | -0.1 | 0.311 | 0.615 | -0.16 | 0.928 | 0.133 (inactive) | 0.276 | 0.0808 |
| CC(=O)N1CC2(CC2)CC1c1ccccc1 (stereo not given) | 0.392 | 1.04 | -0.14 | 0.242 | 0.437 | 0.163 | 0.413 | 2.2 (inactive) | 0.661 | 0.533 |
| CN(C)c1ccc(C(O)C2C=CC3C(=O)NC(=O)C3N2Nc2ccccn2)cc1 (stereo not given) | -0.142 | 1.55 | -0.0982 | 0.68 | 1.5 | 1.15 | 1.41 | 2.15 (inactive) | 0.995 | -0.134 |
| COc1ccc([Si](C)(C)[C@@H]2[C@@H](CCO)O[C@]3(C(=O)N(Cc4ccccc4)c4ccc(NC(=O)[C@H](C)O)cc43)[C@H]2C)cc1 | -0.441 | 0.383 | -0.0505 | 0.8 | 1.23 | 1.13 | 1.13 | -3.84 (inactive) | 0.559 | 0.162 |
| COc1ccc(CCNC(=O)[C@@]2(c3ccc([N+](=O)[O-])cc3)CC(=O)N(C3CCCCC3)[C@@H]2c2ccc(CO)cc2)cc1 | 0.376 | 0.409 | 0.0598 | 0.325 | 0.58 | 1.54 | 1.23 | -0.517 (inactive) | 0.602 | 0.177 |
| CC(C)N1C(=O)C[C@@](C(=O)O)(c2ccc([N+](=O)[O-])cc2)[C@H]1c1ccc(CO)cc1 | 1 | 0.208 | -0.031 | 0.117 | -0.436 | 0.425 | 1.04 | 0.161 (inactive) | -0.322 | 0.0373 |
| CCOC(=O)C[C@H]1[C@H](OC(=O)c2ccc(C(=O)c3ccccc3)cc2)[C@@H](NC(=O)c2ccc(-c3ccccc3)cc2)c2cc(OCCCO)ccc2N1C(=O)Cc1ccc(OC)cc1 | -0.258 | -0.0676 | -0.0364 | 0.034 | 0.618 | 0.486 | -0.228 | -0.111 (inactive) | 0.765 | 0.0976 |
| CCCNC(=O)[C@@]1(Sc2ccc(C)cc2)CC(=O)N(C2Cc3ccccc3C2)[C@@H]1c1ccc(CO)cc1I | 0.427 | 0.31 | -0.103 | 0.0119 | -0.445 | 0.917 | 1.01 | -0.653 (inactive) | -0.227 | 0.0505 |
| COC(=O)[C@@]1(Cc2ccc(F)cc2)[C@H]2c3cc(C(=O)N4CCCC4)n(Cc4ccc(C)c(F)c4F)c3C[C@H]2CN1C(=O)c1ccccc1 | 0.573 | -0.0621 | -0.0887 | -0.227 | 1.11 | 1.29 | 1.35 | 2.59 (inactive) | 0.409 | -0.0618 |
| CCCC#C[Si](O[C@H](CC)c1cn([C@H](C)c2ccccc2)nn1)(C(C)C)C(C)C | -0.4 | 1.31 | -0.0407 | 0.468 | 0.97 | 0.0607 | 0.181 | 0.337 (inactive) | 0.593 | -0.407 |
| CCOC(=O)C1=C[C@@H](c2ccccc2)N(S(=O)(=O)c2ccc(C)cc2)[C@H]1c1ccc(OC)cc1 | 0.0896 | 0.733 | 0.479 | 0.848 | 1.61 | 1.02 | 1 | -2.76 (inactive) | 1.14 | 0.554 |
| CO[C@H]1O[C@H](CO)[C@@H](OC(=O)Nc2ccccc2)[C@H](OC(=O)c2cc3ccccc3[nH]2)[C@H]1OC(=O)c1cc2ccccc2[nH]1 | 0.731 | 0.0889 | 0.0336 | 0.886 | 0.518 | 1.18 | 0.495 | -0.542 (inactive) | 0.219 | -0.0994 |
| C=C[C@H](C)[C@H](OC(=O)Nc1ccc(SC)cc1)c1ccc(OCCO)cc1 | -0.0439 | 1.18 | -0.1 | 0.406 | -0.34 | 0.745 | 1.15 | 4.38 (inactive) | 0.0319 | 0.0972 |
| C=CCNC(=O)[C@@H]1[C@H]2C(=O)O[C@H](c3ccccc3)[C@H](c3ccccc3)N2[C@H](c2ccccc2OCCO)[C@@]12C(=O)N(C(=O)OCCOC)c1ccc(C#CC3(O)CCCCCC3)cc12 | -0.249 | 0.356 | -0.0004 | 0.427 | 1.14 | 1.16 | 1.14 | -0.257 (inactive) | 0.771 | -0.0994 |
| CCOC(=O)C[C@H]1[C@H](OC(=O)c2cc3ccccc3oc2=O)[C@@H](NC(=O)CC(C)C)c2cc(OCCCO)ccc2N1C(=O)c1ccc2ccccc2n1 | -0.444 | 0.304 | -0.132 | 0.945 | 1.09 | 0.594 | 1.1 | 0.159 (inactive) | 0.252 | -0.199 |
| Oc1ccc2cc[n+](Cc3cc4c(cc3Br)OCO4)cc2c1 | 0.254 | 0.0899 | -0.0148 | -0.903 | -1.69 | -0.614 | 0.565 | 0.985 (inactive) | -0.164 | -0.236 |
| CCCCN1CC=CC23O[C@@H]4/C=C\CCC(C)OC(=O)C4[C@H]2C(=O)N(CCCO)[C@@H]3C1=O (stereo not given in full) | 0.35 | -0.913 | -0.195 | -0.317 | -0.962 | 1.93 | 1.1 | -0.313 (inactive) | -0.663 | -0.306 |
| O=C1CS(=O)(=O)C(c2cccc([N+](=O)[O-])c2)N1c1ccccc1 (stereo not given) | 0.63 | 1.79 | 0.467 | 0.446 | 0.936 | 1.66 | 1.19 | -0.997 (inactive) | 0.822 | 1.56 |

— PubChem BioAssay
